Drawing on PubChem BioAssay AID2288 (National Center for Advancing Translational Sciences (NCATS), 2010), this text covers outcome for 26 molecules.

Out of some 340,000 compounds screened, fewer than 10 were called active. About 2% were inconclusive and are not listed. Calls follow the shape of the dose curve; as a rule, active = well fitted curve in the direction sought with a large enough effect; inconclusive = small, poorly fitted or top-dose-only effect, or another doubt; inactive = no such curve, though single readings can be large or run the other way. These entries were drawn from the full list.

This test can be described thus: qHTS Assay for Modulators of miRNAs and/orActivators of miR-21.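 Also: miR-21 action dims this reporter so a rising signal means less miR-21 action.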 The note with it: HeLa miR-21 FLuc reporter, luciferase, 48 h; series mostly up to 38.3 µM. From the text: MLSCN Grant: 1 R21 NS059478-01 Assay Provider: Qihong Huang, The Wistar Institute NCGC Assay Overview: MicroRNAs (miRNAs) are endogenously encoded small (~20-25 nucleotides), nonprotein-coding RNAs that are involved in post-transcriptional repression of target messenger RNAs (mRNAs) (Le and Hannon, 2004). Estimated to be involved in the regulation of 30% of all protein-coding mRNAs (Filipowicz et al., 2008), miRNAs play a significant role in many biological processes including cellular differentiation and tissue development (Ghildiyal and Zamore, 2009).
NCGC Assay Protocol Summary: Reagents: HeLa cells stably expressing firefly luciferase (FLuc) under the control of a CMV promoter (upstream) and a miR-21 binding sequence directly downstream of the gene. These cells endogenously express miR-21. Control compounds used were compound C3 (provided by collaborator), N6-phenyladenosine (MP Biomedicals, 0215379625), and DMSO. Assay Summary: 6uL of HeLa miR-21-FLuc cells in assay buffer (DMEM, Invitrogen #21063-029; 10% FBS, HyClone #SH30071.03) were dispensed at 2000cells/well (3.3 x 10^5 cells/mL) into Greiner solid-white TC-treated 1536-well plates using a Multidrop Combi (Thermo Fisher Scientific). Plates were incubated for one hour at 37 degree Celsius, 95% humidity, 5% CO2. These assay plates were then treated with 23nL of compound or DMSO using a Kalypsys pin tool, which allows for delivery of a 24-point titration of each compound to the assay plate, with a final compound concentration ranging from approximately 40uM to 5pM. Assay plates were then incubated for 48 hours. After incubation, plates were allowed to come to RT for one hour prior to delivery of 3uL of 3X luciferase detection reagent. After a 15 minute incubation to allow for cell lysis, luciferase activity was measured using a ViewLux CCD imager (PerkinElmer), with an average exposure time of 2-12 seconds. Keywords: NIH Roadmap, MLPCN, MLSMR, qHTS, miR-21, microRNA, firefly luciferase, FLuc.
With `CCCN1CCN(CCCNC(=O)c2cnn(-c3ccc(C)cc3)c2-n2cccc2)CC1`, the call was inactive.
`CCCCN(CC)C(=O)c1c[nH]c2ccc(S(=O)(=O)Nc3cccc(OC)c3)cc2c1=O`: the result was inactive.
As for `Cc1c(-c2nc(-c3ccc4c(c3)OCO4)no2)nnn1-c1ccc(Br)cc1F`, the result was inactive.
For `O=C(NCc1cccnc1)C(=O)NCC(c1cccnc1)N1CCN(c2ccccc2)CC1` (stereo unspecified), the molecule was classed as inactive.
On to `Cc1ccccc1C(=O)NCc1nc(-c2ccc(Cl)cc2)no1`, for which the molecule was classed as inactive.
The entry for `CCOc1ccc(NC(=O)Cn2c(=O)n(CCCC(=O)NCc3ccc4c(c3)OCO4)c(=O)c3ccccc32)cc1` is “inactive”; for `CCOc1ccc(Nc2oc(/C=C/c3ccc(F)cc3)nc2C#N)cc1` it is “inactive”; for `CCOc1ccc(OCC)c(NC(=O)c2cc(C)nc3c2c(C)nn3-c2cccc(Cl)c2C)c1` it is “inactive”.
The entry for `COC(=O)c1ccc(NC(=O)CCc2c(C)nc3c(c(C)nn3-c3ccc(C)cc3)c2C)cc1` is “inactive”.
For `COc1cc(Cl)c(NC(=O)CC(C)S(=O)(=O)c2cc3c(cc2C)NC(=O)CO3)c(OC)c1` (stereo unspecified), the call was inactive.
Consider `Cc1ccc(CN2CCc3nc(N4CCN(C)CC4)ncc3C2)cc1`, for which the molecule was classed as inactive.
The entry for `CCOC(=O)c1ccc2c(c1)N(Cc1cccc(OC)c1)C(=O)c1ccccc1S2(=O)=O` is “inactive”.
`COc1ccc(Cc2nc3ccc(C(=O)NCc4ccccc4C)cc3o2)cc1`: the call was inactive.
The entry for `CCOC(=O)c1c(C)[nH]c(CCC(=O)NCCCN2CCN(c3cccc(Cl)c3)CC2)c1C` is “inactive”; for `Cc1ccc(SCC(=O)Nc2ccc3oc(-c4ccccc4F)nc3c2)cc1` it is “inactive”.
The entry for `CN(C(=O)CSc1nc2ccccc2n1Cc1ccccc1C#N)c1ccccc1` is “inactive”; for `CCc1nnc(SCc2nc(-c3cccc(C)c3)oc2C)c2cc3sc(C)cc3n12` it is “inactive”.
The entry for `COc1ccccc1N1CCN(c2ncnc3onc(-c4ccc(F)cc4)c23)CC1` is “inactive”; for `CC(C)Oc1ccc(CNC(=O)C2CCN(c3nc4ccccc4n(C)c3=O)CC2)cc1` it is “inactive”; for `CC(C)c1ccc(NS(=O)(=O)c2ccc3[nH]cc(C(=O)NC4CCCC4)c(=O)c3c2)cc1` it is “inactive”.
For the molecule `Cc1ccc(-n2nc(C)c3c(C)cc(=O)n(CC(=O)Nc4ccc(C(C)C)cc4)c32)cc1`, the molecule was called inactive.
As to `O=C(NCCCO)c1nn(-c2ccc(Cl)cc2)nc1CO`, the result was inactive.
As for `COc1ccccc1CNC(=O)CCCn1c(=O)c2ccccc2n(CC(=O)Nc2ccc(C)cc2Cl)c1=O`, the molecule was classed as inactive.
The entry for `COc1cccc(-n2c(=O)c3c(C)c(C(=O)N(C)C)sc3n(Cc3cccc(C)c3)c2=O)c1` is “inactive”.
In the case of `CCOc1cccc2sc(N3CCN(C(=O)C4CC4)CC3)nc12`, the molecule was called inactive.
In the case of `CCc1nn(CC(=O)N2CCN(c3ccc(Cl)cc3)CC2)c(=O)c2cc3occc3n12`, the molecule was called inactive.
